# Reference: PubChem BioAssay (NCI)
# About 83,000 compounds went through this panel and 20% of them were active in at least one assay; those are over-represented in the sample as a whole.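 Plates (96-well) were seeded with cells, treated with compound at one concentration, and incubated for 48 hours before percent growth was determined.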 Values without a mark were called inactive. Calls of active or inactive are those of the source. How the source made its calls: active means growth percent below 10; inactive means the rest.
# Key:
# Assay in all cases: NCI-60 one-dose screen, 48 h (100 = growth as untreated, 0 = no growth, -100 = all killed)
# Conditions in all cases: 10 µM unless noted
# [1] = system: T-47D breast
# [2] = system: MDA-MB-435 melanoma
# [3] = system: SW-620 colon
# [4] = system: MCF7 breast
# [5] = system: HCT-116 colon
# [6] = system: HCC-2998 colon
# [7] = system: KM12 colon
SMILES,growth [1],growth [2],growth [3],growth [4],growth [5],growth [6],growth [7]
O=C(O)c1cccc(CN2CCN(c3cc4c(cc3F)c(=O)c(C(=O)O)cn4C3CC3)CC2)c1O,96.6%,99%,102%,97.6%,104%,105%,
CSc1nc2sc3cc(Cl)c(Cl)cc3n2c(=N)c1C#N,89.4%,97.7%,98.1%,60.5%,100%,106%,98.9%
O=C1COCCN1c1ccc(NCc2cn(Cc3ccccc3)c3ccccc23)cc1,44.9%,97.9%,84.9%,63.9%,62.9%,105%,104%
O=C1NC(=O)C(Cc2ccc(OCc3ccc(-c4cc(F)c(F)c(F)c4)cc3)cc2)S1 (configuration not stated),57.6%,99%,95.2%,83.9%,83.9%,97.3%,81.9%
O=C(CCNCc1ccccc1)c1ccccc1,104%,109%,109%,102%,106%,107%,96.7%
COC(=O)[C@H](CC(C)C)NC(=O)NC(=O)NC(=O)CI,17.3%,72.7%,-51.5% (active),33.2%,50%,91.9%,94.1%
Cc1cc(C)c(O)c(CNCCCCCCNCc2cc(C)cc(C)c2O)c1,-60.8% (active),-90.8% (active),-75.4% (active),-81.4% (active),-42.9% (active),-84.3% (active),
COC(=O)[C@@H](NC(=O)NC(=O)NC(=O)CI)C(C)C,44.8%,90.5%,9.83% (active),59.9%,75%,113%,100%
COc1ccc(C(=O)CSc2nccc(Nc3ccc(C(=O)O)cc3)n2)cc1,102%,106%,95.6%,101%,95.7%,104%,101%
CCOC(=O)COc1c(C)cc(SSc2cc(C)c(OCC(=O)OCC)c(C)c2)cc1C,91.3%,114%,99.5%,92.6%,104%,112%,72.4%
CCN=Cc1c(O)c(O)c(C(C)C)c2cc(C)c(-c3c(C)cc4c(C(C)C)c(O)c(O)c(C=NCC)c4c3O)c(O)c12,35%,68.1%,29.2%,27.3%,22.5%,38.9%,21.3%
O=C(CCCSc1nc(-c2ccccc2)cc(-c2ccccc2)n1)NO,-2.43% (active),12.3%,16%,9.38% (active),9.52% (active),17.7%,14.4%
COc1ccc(/C=C(/C2=NCCN2)n2ccc3ccccc32)cc1,86.2%,89.9%,87.1%,83.4%,83%,98.5%,95.8%
Oc1cc(Nc2ccnc3cc(Cl)ccc23)c2ncccc2c1,52.1%,70%,66.6%,61%,69.3%,112%,87.6%
COc1ccc(-c2cc(-c3ccccc3)nc(SCCCCCC(=O)NO)n2)cc1,22.7%,37.5%,29.7%,49.8%,21.6%,78.8%,70.8%
O=C(OCc1ccc2c(Cl)cc(Cl)c(O)c2n1)N1CCNCC1,29.9%,48.9%,26.2%,34.6%,27.5%,60.2%,31.5%
COc1ccc(C=C2c3ccccc3-c3ccccc32)cc1,46.6%,-10.4% (active),19.4%,13%,16.9%,73.6%,24.8%
O=C1C(Cl)=C(Nc2ccc3cn[nH]c3c2)C(=O)c2ccccc21,-52.3% (active),-95% (active),-86% (active),-68.3% (active),-98.6% (active),-83% (active),28%
Cc1ccc(S(=O)(=O)N/N=C2\CC3CCC2(C)C3(C)C)cc1 (configuration not stated),105%,103%,99.3%,90.3%,104%,748%,95.4%

SMILES,growth [1],growth [2],growth [3],growth [4],growth [5],growth [6],growth [7]
COc1ccc(C(=O)CCC(=O)O)cc1,33.9%,107%,84.5%,21.2%,7.77% (active),102%,103%
CC1(C(=O)O)CCC(N)(C(=O)O)C1(C)C (configuration not stated),98.4%,115%,108%,99.5%,110%,120%,111%
C=CC1=C(C)C2=NC1=CC1=NC(=CC3=C(C)C4=C(O)C(C(=O)O)C(=C5NC(=C2)C(C)C5CCC(=O)O)C4=N3)C(CC)=C1C (configuration not stated),123%,120%,104%,113%,101%,109%,105%
CCNc1cc2c(cc1Br)-c1ccccc1C2=O,34.4%,114%,98.9%,26.8%,97.8%,102%,83.4%
Nc1cc(Cl)cc2cccnc12,112%,106%,102%,95.2%,109%,93.5%,101%
COc1ccc(-c2cc(-c3ccc(OC)c(OC)c3)nc(SCCCCCC(=O)NO)n2)cc1,-1.6% (active),40.7%,32.8%,54.4%,14.6%,86.7%,63.9%
Cc1nc(Cl)c2c(n1)N(C)c1ccc(Cl)cc1C(C)C2 (configuration not stated),71%,85.9%,86.5%,95.6%,80.1%,98.6%,92.4%
Cc1ccc2c(c1)C(C)Cc1c(Cl)ncnc1N2C (configuration not stated),51.8%,6.38% (active),16.6%,13.5%,12.9%,20.5%,9.89% (active)
CC1Cc2c(Cl)ncnc2N(C)c2ccc(Cl)cc21 (configuration not stated),2.19% (active),3.3% (active),6.73% (active),7.64% (active),7.96% (active),36.9%,10.1%
NNC(=O)c1ccc(C(=O)NN)cc1,133%,106%,99.2%,106%,108%,100%,107%
O=C(NCCCNC(=O)OCc1ccc2c(Br)cc(Br)c(O)c2n1)OCc1ccc2c(Br)cc(Br)c(O)c2n1,-58.2% (active),-71.2% (active),-44.7% (active),-28.1% (active),-66% (active),-42.5% (active),7.57% (active)
Oc1c(CNCCNCc2cc(Cl)cc(Cc3ccccc3)c2O)cc(Cl)cc1Cc1ccccc1,26.1%,22.8%,29.6%,17.4%,18.6%,20.2%,20.5%
CCC(C)[C@H](NC(=O)NC(=O)NC(=O)CI)C(=O)OC (some centres not stated),38.5%,69.5%,9.41% (active),42.1%,65.2%,103%,100%
Cn1ncc2c(Nc3ccc(O)cc3)nc(Cl)nc21,106%,102%,118%,94%,108%,105%,106%
Oc1ccc(N=Nc2nccs2)c(O)c1,58.1%,64.4%,41.3%,57.1%,5.98% (active),73.4%,51.7%
COC(=O)C(=Cc1ccccc1[N+](=O)[O-])C(=O)OC,22.6%,15.5%,34.7%,15.4%,6.83% (active),55.2%,15.7%
c1ccc(-c2n[nH]c(-c3ccccn3)n2)nc1,95.8%,106%,117%,93.5%,110%,108%,128%
O=C(CSc1nccc(Nc2ccc(S(=O)(=O)Nc3ccccn3)cc2)n1)c1ccc(Cl)cc1,50.6%,118%,105%,91.4%,92.2%,106%,97.6%
